Measurements: PubChem BioAssay (NCI)
Several values for one entry are separate records, joined by “and”; a condition that tells them apart may be missing. Equal entries are not always repeated. This is part of a sample that, as a whole, favours compounds with a hit. Of some 79,000 tested, about 15% had one in any assay. Some compounds were tested as several samples or in several runs, with calls that do not always agree. Activity calls are given as the source filed them. Cut-off read from the data, not from the text of the source: active = growth inhibition above about 70%; inactive = the rest.

Assay: NCI Yeast Anticancer Drug Screen. Data for the cln2 rad14 strain (AID 165);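 note: 0% = growth equal to vehicle treated cultures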
Conditions: S. cerevisiae cln2 rad14 strain, stronger effect = higher value
Protocol: Growth inhibition of yeast strains with defined genetic alterations is measured as a screen for potential anti-cancer activity. Selected strains with alterations in DNA damage repair or cell cycle control were exposed to compounds and growth inhibition was measured relative to vehicle treated controls. The strain used in this assay is cln2 rad14

[1] = at 5.0 µM (retest, dose inferred, filed as 0.5)
[2] = at 50.0 µM (retest, dose inferred, filed as 5.0)

SMILES	growth inhibition [1]	growth inhibition [2]	growth inhibition (at 50.0 µM)
Nc1nc(-c2ccccn2)cc2ccccc12	21% (inactive)	62% (inactive)	4.4% (inactive)
NS(=O)(=O)c1ccc(Nc2c3ccccc3nc3c(C(=O)N4CCN(CCO)CC4)cccc23)cc1	25% (inactive)	25% (inactive)	29.9% (inactive)
CCCCCCCN	-5% (inactive)	52% (inactive)	33.7% (inactive)
COC(=O)C1C(O)C(C)C(O)C(C)C=C(C)C2=C3C(=C(C)C(=O)c4c(O)c(c(C)c(OC(C)=O)c43)NC(=O)C(C)=C/C=C\C(C)C(O)C(C)C1O)OCO2 (configuration not stated)	-10% (inactive)	10% (inactive)	28.6% (inactive) and 3% (inactive)
COc1cc2c3c(c1)SCCC(=O)N3CCN2	-4% (inactive)	-4% (inactive)	80.4% (active)
CCN1CCC(O)(/C=C/c2ccc(C)cc2)C(C(=O)/C=C/c2ccc(C)cc2)C1 (configuration not stated)	9% (inactive)	99% (active)	91.8% (active)
Nc1ccc(Cc2ccc(Br)cc2)cc1	8% (inactive)	98% (active)	98.8% (active)
O=C1C=CC(=O)N1c1ccc(N=Nc2ccccc2)cc1	98% (active)	92% (active)	87.2% (active) and 20.6% (inactive)
CC(=O)Oc1ccc2c(c1)Oc1cc(OC(C)=O)ccc1C21OC(=O)c2ccccc21	3% (inactive)	54% (inactive)	14.2% (inactive) and -25.1% (inactive)
C=CCc1c2c(ccc(=O)c1O)-c1c(cc(OC)c(OC)c1OC)CCC2NC(C)=O (configuration not stated)	-12% (inactive)	93% (active)	72% (active)
CC(C)(c1ccc(O)cc1)c1ccc(O)cc1	9% (inactive) and 16% (inactive)	39% (inactive) and 78% (active)	50.4% (inactive) and 71.2% (active)
CO[C@H](C(=O)[C@@H](O)[C@@H](C)O)[C@@H]1Cc2cc3cc(OC4CC(OC5CC(O)C(O)C(C)O5)C(O)C(C)O4)c(C)c(O)c3c(O)c2C(=O)[C@H]1OC1CC(OC2CC(OC3CC(C)(O)C(O)C(C)O3)C(O)C(C)O2)C(O)C(C)O1 (some centres not stated)	21% (inactive)	47% (inactive)	93.2% (active) and 11.2% (inactive)
CCCCN(CCCC)C(Cl)=Nc1ccccc1	17% (inactive)	19% (inactive)	81% (active)
COc1ccc(/C=C/NC=O)cc1	-2% (inactive)	4% (inactive)	-8.25% (inactive)
